From PubChem BioAssay (NCI)
The panel holds about 79,000 compounds, 15% with a hit somewhere; the sample as a whole holds those more often. Unmarked numbers belong to inactive results. Activity calls are given as the source filed them. Cut-off read from the data, not from the text of the source: active = growth inhibition above about 70%; inactive = the rest.

What was measured:
[1] = NCI Yeast Anticancer Drug Screen. Data for the rad50 strain (AID 155);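 note: 0% = growth of vehicle-only cultures of the same strain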; details: S. cerevisiae rad50 strain growth inhibition; at 50.0 µM; hits give high values
Summary of the method: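 Growth of the mutant yeast was measured after compound exposure and referenced to vehicle-treated cultures.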

[2] = NCI Yeast Anticancer Drug Screen. Data for the mec2-1 strain (AID 157); details: S. cerevisiae mec2-1 strain, at 50.0 µM, hits give high values
Summary of the method: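 mec2-1 yeast strain, carrying an alteration in DNA damage repair or cell cycle control, was exposed to compounds; growth inhibition was measured relative to vehicle-treated controls.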

[3] = NCI Yeast Anticancer Drug Screen. Data for the sgs1 mgt1 strain (AID 161);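 note: 0% = growth of cultures given vehicle only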; details: S. cerevisiae sgs1 mgt1 strain, at 50.0 µM, hits give high values
Summary of the method: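 Compounds are added to genetically altered yeast, and growth is compared with cultures given vehicle alone to give percent inhibition.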

[4] = NCI Yeast Anticancer Drug Screen. Data for the cln2 rad14 strain (AID 165);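 note: 0% = growth equal to vehicle treated cultures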; details: S. cerevisiae cln2 rad14 strain, at 50.0 µM, hits give high values
Summary of the method: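 Yeast carrying cln2 and rad14 alterations (cell cycle control and DNA damage repair) were exposed to compounds. Growth inhibition was measured against vehicle-treated controls.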

[5] = NCI Yeast Anticancer Drug Screen. Data for the bub3 strain (AID 167); details: S. cerevisiae bub3 mutant strain, at 50.0 µM, hits give high values
Summary of the method: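 Whole-cell yeast assay. The mutant strain was incubated with compounds, and growth inhibition was determined by comparison with vehicle-treated cells.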

[6] = NCI Yeast Anticancer Drug Screen. Data for the mlh1 rad18 strain (AID 175); details: S. cerevisiae mlh1 rad18 strain growth inhibition; at 50.0 µM; hits give high values
Summary of the method: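 Growth inhibition of the yeast strain was measured after compound exposure and expressed relative to vehicle-treated controls. The strain carries defined defects in DNA damage repair.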

| Compound | growth inhibition [1] | growth inhibition [2] [%] | growth inhibition [3] | growth inhibition [4] | growth inhibition [5] | growth inhibition [6] |
| --- | --- | --- | --- | --- | --- | --- |
| CCCCC1C(=O)N=C2C=CC=CN2C1=O (stereo unspecified) | -2.15% | -16.9 | -5.75% | 3.5% | -24.2% | -7.4% |
| NC(=O)N/N=C/c1ccncc1 | -7.15% | 28.6 | -24.9% | -7.05% | 8.6% | 7.45% |
| Nc1c(-c2nc3ccccc3s2)[n+]([O-])c2ccccc2[n+]1[O-] | 7.45% | 20.6 | 19% | 29.6% | -57.8% | 15.9% |
| Cc1c(C)c(CO)c(C)c(C)c1CO | -15.8% | -19.4 | 15.8% | 4.9% | 12.1% | -2.1% |
| CCCC[N+](CCCC)(CCCC)CC(=O)[O-] | 5.7% | -3.1 | -19.8% | -45.1% | -8.3% | -24.6% |
| CC1(C2c3ccccc3CC2OC2CCCCO2)CO1 (stereo unspecified) | -8.35% | -10.6 | -9.5% | -10.2% | -5.75% | 2.35% |
| CCOC(=O)COC(=O)CCc1ccccc1 | 0.3% | -39.6 | -5% | -36.8% | -12.9% | 0.45% |
| COC(=O)C1=CC(O)CCC1c1ccc(OC)cc1 (stereo unspecified) | -6.2% | -10.7 | -13.2% | -5.8% | -5.45% | -19.2% |
| CC(NC(=O)NCCCl)C1CC1 (stereo unspecified) | -2.1% | 0 | -4.75% | -11.8% | -14.4% | -0.8% |
| O=c1cc(-c2cccc3ccccc23)[nH]c2ncccc12 | -13.3% | -10.7 | -21.9% | 13.9% | -9.3% | -29.5% |
| O=C(CC(O)(C(F)(F)F)C(F)(F)F)C(CCCl)C(O)(C(F)(F)F)C(F)(F)F (stereo unspecified) | 17.6% | 18.9 | 41.6% | 21.4% | 8.05% | 38.8% |
| C=CCC(C(=O)NC(N)=O)c1ccccc1 (stereo unspecified) | 3.9% | -7.65 | -11.3% | 19.5% | 8.05% | 0.35% |
| CCCCCCCC(=O)OC(CC)CCCC (stereo unspecified) | 5.25% | -9.9 | 1.5% | 8.35% | 3.6% | -1.2% |
| Cc1ccc2cccc(C)c2n1 | -14.9% | -26.6 | -45.3% | -6.7% | -29.6% | -23.5% |
| O=C(NC1CCCCC1NC(c1ccccc1)(c1ccccc1)c1ccccc1)C(=O)NC1CCCCC1NC(c1ccccc1)(c1ccccc1)c1ccccc1 (stereo unspecified) | -33.9% | -22.4 | -13.7% | 12.1% | -10.1% | -2.35% |
| CC1(C)CC(c2c[nH]c3ccccc23)=CC2=Nc3ccccc3C21O (stereo unspecified) | -41.9% | 6.7 | 3.8% | 15% | 2.65% | 16.7% |
| C=Cc1c(C)c(OC)cc2c1Oc1ccc(OC)c(C)c1CC2 | 0.75% | -0.2 | 19.5% | 8.35% | 13.8% | -23.6% |
| CC(=O)c1cnn(C(N)=O)c1C | -42.6% | -18.5 | -23.7% | -46.5% | 13.5% | -5.75% |
| COC(=O)CCC(N)C(=O)O (stereo unspecified) | 10.2% | -11.2 | -7.15% | -10.3% | -24.9% | -4.2% |
| COC1OC(COC(c2ccccc2)(c2ccccc2)c2ccccc2)C(OS(=O)(=O)c2ccc(C)cc2)C(OC(=O)c2ccccc2)C1OC(=O)c1ccccc1 (stereo unspecified) | 0.1% | -6.7 | -1.15% | -7.35% | 0.3% | 27.9% |
| CCCCCP(=O)(CCC(C)C)CC(C)C (stereo unspecified) | 8.95% | 7.3 | 20.7% | 28.9% | -10.6% | -6.6% |

| Compound | growth inhibition [1] | growth inhibition [2] [%] | growth inhibition [3] | growth inhibition [4] | growth inhibition [5] | growth inhibition [6] |
| --- | --- | --- | --- | --- | --- | --- |
| Nc1cc(N)n(C2=NCCN2)n1 | -1.5% | -27.5 | 8% | 11.1% | 0% | -13.3% |
| NC(=O)c1cc(OCc2ccccc2)nc2nc(Cl)nc(N)c12 | -5.05% | 14.6 | 3.35% | -15.8% | -0.8% | 5.05% |
| NC(N)=NS(=O)(=O)c1ccc(N2C(=O)CC3(CCCC3)C2=O)cc1 | 10.8% | -2.25 | -16.8% | 17.6% | 13.4% | 6.75% |
| O=C(Nc1ccn(C2CCC(COC(c3ccccc3)(c3ccccc3)c3ccccc3)O2)c(=O)n1)c1ccccc1 (stereo unspecified) | 8.05% | 19.4 | 27.6% | -25% | -26.2% | 16.9% |
| O=C(OCc1ccccc1CN1CCOCC1)c1ccc(Cl)cc1 | 42.1% | 68.5 | 75.7% (active) | 84% (active) | 87% (active) | 74.8% (active) |
| c1ccc(C(c2ccccc2)[n+]2ccccc2)cc1 | 4.5% | -1.3 | -6.1% | -11.2% | -5.5% | -6.25% |
| CN(CCN1CCOCC1)C(c1ccccc1)c1ccccc1 | 83.7% (active) | 66.3 | 87.9% (active) | 61.8% | 52.4% | 67.4% |
| O=[N+]([O-])c1ccc(/C([O-])=C(\C(=S)Nc2ccccc2Cl)[n+]2ccccc2)cc1 | -7.5% | 0.1 | -6.95% | -14.4% | 2.35% | 11.2% |
| C(=C(c1ccccc1)c1ccccc1)N1CCOCC1 | -2.3% | -5.5 | 4.7% | -52% | -20.1% | 1.2% |
| COCCOCOC(C)(C)CCCCl | 11.3% | 24 | 21.9% | -5.2% | -2.1% | -20% |
| CCCCCCCCCCCCCBr | 29.8% | -0.95 | 13.2% | 19.9% | 18.1% | 15.8% |
| O=C(O)/C=C/C(O)C1CCCCC1 (stereo unspecified) | -31.1% | -8.35 | -0.95% | -23.1% | 1.05% | -4.65% |
| NC1=NS(=O)(=O)Nc2nc(-c3ccc([N+](=O)[O-])cc3)[nH]c21 | -43% | -45.8 | -53% | -22.4% | -38.2% | -45% |
| COc1cc(C(=O)Nc2ccc(S(=O)(=O)Nc3nc(C)cc(C)n3)cc2)cc(OC)c1OC | -10.7% | -21.9 | -6.65% | 10.7% | -4.9% | -10.4% |
| Cc1cc(C)c(C)c(CN)c1C | -20% | -5.85 | -9.35% | 7.8% | 13.7% | -3% |
| Nc1cccc(CC(=O)c2ccccc2)n1 | -4.3% | -11 | -7.9% | -8.55% | -3.05% | -13.1% |
| CC1(O)c2ccccc2-c2c1n([O-])c1ccccc1[n+]2=O (stereo unspecified) | 7.9% | -6.2 | 12.2% | -43.9% | -1.8% | 3.9% |
| Nc1cccc(C(CC(=O)O)CC(=O)O)c1 | 14.8% | 10.9 | 13% | 16.7% | -1.5% | 15.8% |
| COc1cc(/C=N/NC(N)=S)cc(OC)c1 | -4.1% | -11.2 | -15.1% | -35.9% | -17.6% | -11.8% |
| CC/C(=C/CO)c1ccccc1 | 46.5% | 5.65 | 17.6% | 6.05% | 10.8% | 36.4% |
